Records with an inconclusive call do not appear. Calls of active or inactive are those of the source. Unless noted, the call rests on the fitted dose curve; in most records, active means well fitted curve in the direction sought with a large enough effect; inconclusive means small, poorly fitted or top-dose-only effect, or another doubt; inactive means no such curve, though single readings can be large; an effect the other way counts as inactive or inconclusive.
How the values were obtained:
[1] = molecular target: Lysosomal acid glucosylceramidase (Homo sapiens) (UniProt P04062); experiment: Glucocerebrosidase-p2 (AID 348; in the data active means potency below about 10 µM; further: potency means the concentration at half of the fitted maximal effect); conditions: purified GBA, blue fluorogenic substrate, 40 min
Lysosomal acid glucosylceramidase (Homo sapiens), sequence (P04062 whole entry, looked up): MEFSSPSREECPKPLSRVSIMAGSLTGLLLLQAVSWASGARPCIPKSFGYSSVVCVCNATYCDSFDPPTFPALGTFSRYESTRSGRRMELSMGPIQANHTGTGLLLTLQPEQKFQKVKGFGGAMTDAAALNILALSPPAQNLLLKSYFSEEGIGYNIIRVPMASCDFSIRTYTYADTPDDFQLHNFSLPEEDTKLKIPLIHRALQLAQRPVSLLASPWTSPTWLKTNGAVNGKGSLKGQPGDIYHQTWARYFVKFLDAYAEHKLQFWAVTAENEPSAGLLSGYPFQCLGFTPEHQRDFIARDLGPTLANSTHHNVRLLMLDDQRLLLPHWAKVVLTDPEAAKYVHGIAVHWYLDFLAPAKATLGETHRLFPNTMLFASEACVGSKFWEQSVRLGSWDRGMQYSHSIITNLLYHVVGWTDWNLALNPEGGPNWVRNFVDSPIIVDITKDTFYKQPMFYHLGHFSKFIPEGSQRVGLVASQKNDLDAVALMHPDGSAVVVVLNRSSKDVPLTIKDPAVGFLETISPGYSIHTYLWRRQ
Summary of the method: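 Compounds titrated from 0.6 nM upwards against 0.2 nM enzyme in pH 5.9 citric acid/KH2PO4, taurocholate, tween-20; blue fluorogenic substrate 80 uM, 40 min room temperature, stopped and read Ex 365/Em 440 for AC50.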

[2] = AP1 Signaling Pathway (AID 357; active means well fitted curve in either direction with a large enough effect, not every such curve was filed as active; further: on the % scale 0 is the no-effect control and ±100 the full control effect); conditions: ME-180 AP-1-bla reporter, EGF-induced, beta-lactamase ratio, 5 h; at 7.69 µM (top of the series) unless noted
Summary of the method: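 AP-1-bla ME-180 cells with beta-lactamase reporter under AP-1 response element, stimulated with EC50 EGF; compounds titrated, 5 hours at 37 degrees Celsius. CCF4 read at 460/530 nm ratio; positive and negative modulators judged by AC50.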

[3] = NFAT Signaling Pathway (AID 444; active means well fitted curve in either direction with a large enough effect, not every such curve was filed as active;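 further: carbachol stimulus at about its EC50 of 1 µM final; on the % scale 0 is the no-effect control and ±100 the full control effect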); conditions: Jurkat NFAT-bla M1, carbachol, beta-lactamase ratio, 5 h; at 7.69 µM (top of the series) unless noted
Summary of the method: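 Jurkat cells carrying an NFAT-driven β-lactamase reporter and co-transfected muscarinic M1 receptor were treated with compound plus carbachol (1 uM final, an EC50 level) for 5 h at 37 °C. CCF4 loading followed for 1 h at RT; 460/530 nm ratio gave %activity.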

[4] = Stat Signaling Pathway (AID 446; active means well fitted curve in either direction with a large enough effect, not every such curve was filed as active;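 further: ME-180 cervical cancer cells given 40 pM IL-6 alongside compound; SIE-controlled beta-lactamase reporter measured as 460/530 nm FRET emission ratio; on the % scale 0 is the no-effect control and ±100 the full control effect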); conditions: ME-180 SIE beta-lactamase reporter, IL-6 stimulated, 5 h; at 7.69 µM (top of the series) unless noted
Summary of the method: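 Screening format detects activators and inhibitors alike: ME-180 SIE-bla cells stimulated at 40 pM IL-6 for 5 hrs with compound, then dual-emission beta-lactamase read at 405 nm excitation.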

[5] = molecular target: Glucocorticoid receptor (Homo sapiens) (UniProt P04150); experiment: GR-GFP Redistribution (AID 450;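 active means compounds whose dose series gives a full or clear partial fitted curve of increased nuclear translocation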; further: potency means the concentration at half of the fitted maximal effect); conditions: U2OS GR-GFP nuclear translocation, laser cytometry, 2 h
Glucocorticoid receptor (Homo sapiens), sequence (P04150 whole entry, looked up, the tested form may be a part): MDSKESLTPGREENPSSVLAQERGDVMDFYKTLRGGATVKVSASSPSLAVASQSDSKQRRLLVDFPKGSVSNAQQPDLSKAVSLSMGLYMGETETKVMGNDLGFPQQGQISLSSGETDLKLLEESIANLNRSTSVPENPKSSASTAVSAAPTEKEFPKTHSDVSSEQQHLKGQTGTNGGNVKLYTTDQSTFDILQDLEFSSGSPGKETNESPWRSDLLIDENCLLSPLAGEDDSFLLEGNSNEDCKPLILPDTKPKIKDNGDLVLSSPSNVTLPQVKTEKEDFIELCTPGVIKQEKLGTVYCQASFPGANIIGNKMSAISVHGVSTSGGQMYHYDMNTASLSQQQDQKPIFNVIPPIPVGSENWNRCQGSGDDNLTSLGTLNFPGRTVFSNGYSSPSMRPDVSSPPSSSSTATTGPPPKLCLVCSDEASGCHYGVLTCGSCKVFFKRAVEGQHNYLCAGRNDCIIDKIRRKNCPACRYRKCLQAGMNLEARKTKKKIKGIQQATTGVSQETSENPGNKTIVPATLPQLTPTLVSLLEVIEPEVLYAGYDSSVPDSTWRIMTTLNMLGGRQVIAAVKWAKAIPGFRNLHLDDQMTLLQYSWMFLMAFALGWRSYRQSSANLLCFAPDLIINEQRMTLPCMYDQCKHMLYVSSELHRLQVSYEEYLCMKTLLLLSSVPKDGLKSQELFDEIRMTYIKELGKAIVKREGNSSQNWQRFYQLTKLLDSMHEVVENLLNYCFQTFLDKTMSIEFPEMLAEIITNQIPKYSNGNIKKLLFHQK

[6] = molecular target: Glucocorticoid receptor (Homo sapiens) (UniProt P04150); experiment: GR-EFC Redistribution (AID 451; calls by dose curve; further: potency means the concentration at half of the fitted maximal effect); conditions: CHO-K1 GR-EFC translocation, beta-gal luminescence, 2 h
Summary of the method: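 CHO-K1 cells stably expressing nuclear-localized β-gal enzyme acceptor and GR fused C-terminally to the enzyme donor fragment; ligand-driven nuclear translocation restores β-gal by complementation. Compounds titrated up to 46 uM final, 2 h at 37 °C; luminescence read.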

[7] = molecular target: Mitogen-activated protein kinase 10 (Mus musculus) (UniProt Q61831); experiment: JNK3 AlphaScreen Assay (AID 530; active means well fitted curve in either direction with a large enough effect, not every such curve was filed as active;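 further: kinase came from lysate of stimulated human HepG2 cells; signal reports phosphorylation of biotinylated GST-cJun 1-79 at Ser73 with 10 µM ATP; on the % scale 0 is the no-effect control and ±100 the full control effect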); conditions: JNK3 lysate, c-Jun phosphorylation; series mostly up to 57.1 µM
Summary of the method: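 JNK3 came from HepG2 lysates pre-activated with IL-1beta and TNF-alpha and phosphorylated biotinylated GST-cJun (1-79) at 10 uM ATP, pH 7.6, room temperature. Compounds were titrated. AlphaScreen signal used anti-phospho-cJun (Ser73) antibody.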

[8] = molecular target: 3',5'-cyclic-AMP phosphodiesterase 4B (Homo sapiens) (UniProt Q07343); experiment: qHTS Assay for Inhibitors of PDE-IV (AID 607; active means well fitted activation curve with a large enough effect in the main read-out, with a control signal flat, not every such curve was filed as active; further: % of control where 0% means no effect); conditions: HEK293 ACTOne CNG channel cells, membrane potential fluorescence; series mostly up to 22.9 µM
3',5'-cyclic-AMP phosphodiesterase 4B (Homo sapiens), sequence (Q07343 whole entry, looked up): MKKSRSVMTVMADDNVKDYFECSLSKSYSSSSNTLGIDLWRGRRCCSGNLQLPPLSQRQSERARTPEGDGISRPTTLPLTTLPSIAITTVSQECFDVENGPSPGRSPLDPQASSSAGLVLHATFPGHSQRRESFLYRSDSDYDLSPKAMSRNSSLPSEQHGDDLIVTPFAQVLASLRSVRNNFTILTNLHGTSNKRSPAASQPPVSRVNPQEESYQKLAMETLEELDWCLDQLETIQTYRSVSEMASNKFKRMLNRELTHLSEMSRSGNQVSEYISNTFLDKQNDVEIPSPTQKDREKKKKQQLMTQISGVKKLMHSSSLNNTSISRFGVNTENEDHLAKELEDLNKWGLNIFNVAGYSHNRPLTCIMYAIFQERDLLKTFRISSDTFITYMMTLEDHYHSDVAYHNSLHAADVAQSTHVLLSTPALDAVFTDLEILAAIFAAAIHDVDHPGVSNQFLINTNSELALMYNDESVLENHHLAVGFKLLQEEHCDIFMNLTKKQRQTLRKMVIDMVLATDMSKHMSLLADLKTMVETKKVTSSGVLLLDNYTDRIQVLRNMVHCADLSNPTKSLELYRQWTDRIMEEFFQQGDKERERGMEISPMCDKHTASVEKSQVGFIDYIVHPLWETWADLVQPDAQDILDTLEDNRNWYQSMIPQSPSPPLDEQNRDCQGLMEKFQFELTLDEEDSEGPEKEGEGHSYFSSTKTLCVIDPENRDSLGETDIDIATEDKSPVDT
Summary of the method: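 The readout is membrane depolarisation from a cAMP-sensing CNG channel, detected with a potential dye at ex 535/em 590. Cells were HEK293-derived (endogenous PDE-IV) at 1000 cells/well, titrated up to 22.9 uM final.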

[9] = qHTS Assay for Lipid Storage Modulators (AID 1519; calls by dose curve); conditions: Drosophila S3 cells, BODIPY lipid droplet/cell ratio, laser cytometry, cells loaded with oleic acid; for activity change, negative = inhibition: at 57.5 µM (top of the series)
Summary of the method: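 Cells seeded at 5,000 per well were treated with compounds over a concentration series and loaded with oleic acid (400 uM, as added). Lipid droplet fluorescence (488 nm excitation, 500-530 nm channel) was read by laser-scanning cytometry and normalized to 20 uM Triacsin C.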

[10] = molecular target: Dual specificity protein kinase CLK4 (Homo sapiens) (UniProt Q9HAZ1); experiment: qHTS Assay for Inhibitors of CDC-like Kinase 4 (Kinase-Glo Assay) (AID 1770); conditions: recombinant Clk4, Kinase-Glo ATP depletion luminescence; series mostly up to 66.7 µM; further: on the % scale 0 is the no-effect control and ±100 the full control effect; nearly all actives have a fitted effect of over 65% in size
Dual specificity protein kinase CLK4 (Homo sapiens), sequence (Q9HAZ1 whole entry, looked up): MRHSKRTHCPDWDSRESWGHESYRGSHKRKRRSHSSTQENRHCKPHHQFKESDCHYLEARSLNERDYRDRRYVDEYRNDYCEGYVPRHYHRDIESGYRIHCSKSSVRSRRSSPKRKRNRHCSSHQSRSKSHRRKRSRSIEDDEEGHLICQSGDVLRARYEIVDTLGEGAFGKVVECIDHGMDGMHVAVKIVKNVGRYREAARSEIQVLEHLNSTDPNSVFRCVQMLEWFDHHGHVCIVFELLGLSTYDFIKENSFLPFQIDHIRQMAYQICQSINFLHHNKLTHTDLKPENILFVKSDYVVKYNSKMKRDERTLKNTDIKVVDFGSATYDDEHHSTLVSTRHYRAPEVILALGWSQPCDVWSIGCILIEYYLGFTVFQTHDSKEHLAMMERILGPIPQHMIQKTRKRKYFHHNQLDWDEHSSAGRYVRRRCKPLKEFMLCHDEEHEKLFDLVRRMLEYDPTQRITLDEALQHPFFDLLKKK
Summary of the method: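 Substrate mix (RS peptide 100 uM, ATP 1 uM) dispensed, compound pinned in, then Clk4 added to 25 nM final. Incubated 4.5 h at RT; Kinase-Glo reagent added, luminescence read after 5 min.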

[11] = molecular target: Dual specificity protein kinase CLK4 (Homo sapiens) (UniProt Q9HAZ1); experiment: qHTS Assay for Inhibitors of CDC-like Kinase 4 (ADP-Glo Assay) (AID 1771); conditions: recombinant CLK4, ADP-Glo luminescence; series mostly up to 80 µM; further: on the % scale 0 is the no-effect control and ±100 the full control effect; nearly all actives have a fitted effect of over 70% in size
Summary of the method: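 Kinase reaction: Clk4 at 25 nM, RS repeat peptide substrate at 100 uM, ATP at 1 uM, 1 hr, room temperature. Product ADP detected as luciferase signal via ADP-Glo.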

[12] = molecular target: Dual specificity protein kinase CLK4 (Homo sapiens) (UniProt Q9HAZ1); experiment: qHTS Assay for Inhibitors of CDC-like Kinase 4 (ADP-FP Assay) (AID 1795); conditions: Transcreener ADP fluorescence polarization; series mostly up to 50 µM;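 further: recombinant human CLK4 phosphorylating RS repeat peptide at 1 µM ATP; on the % scale 0 is the no-effect control and ±100 the full control effect; nearly all actives have a fitted effect of over 60% in size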
Summary of the method: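 Clk4 6.25 nM; RS peptide 100 uM; ATP 1 uM; 25 mM Tris pH 7.5, 10 mM MgCl2; 1 h reaction. ADP detected via antibody/orange tracer FP displacement; TG003 positive control.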

[13] = molecular target: Ubiquitin carboxyl-terminal hydrolase 1 (Homo sapiens) (UniProt O94782); experiment: Inhibitors of USP1/UAF1: Pilot qHTS (AID 504865); conditions: purified USP1/UAF1, Ub-rhodamine cleavage fluorescence; series mostly up to 54.9 µM;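 further: rhodamine fluorescence freed from ubiquitin-rhodamine substrate followed over time; top concentration of the series differs between compounds; on the % scale 0 is the no-effect control and ±100 the full control effect; nearly all actives have a fitted effect of over 35% in size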
Ubiquitin carboxyl-terminal hydrolase 1 (Homo sapiens), sequence (O94782 whole entry, looked up): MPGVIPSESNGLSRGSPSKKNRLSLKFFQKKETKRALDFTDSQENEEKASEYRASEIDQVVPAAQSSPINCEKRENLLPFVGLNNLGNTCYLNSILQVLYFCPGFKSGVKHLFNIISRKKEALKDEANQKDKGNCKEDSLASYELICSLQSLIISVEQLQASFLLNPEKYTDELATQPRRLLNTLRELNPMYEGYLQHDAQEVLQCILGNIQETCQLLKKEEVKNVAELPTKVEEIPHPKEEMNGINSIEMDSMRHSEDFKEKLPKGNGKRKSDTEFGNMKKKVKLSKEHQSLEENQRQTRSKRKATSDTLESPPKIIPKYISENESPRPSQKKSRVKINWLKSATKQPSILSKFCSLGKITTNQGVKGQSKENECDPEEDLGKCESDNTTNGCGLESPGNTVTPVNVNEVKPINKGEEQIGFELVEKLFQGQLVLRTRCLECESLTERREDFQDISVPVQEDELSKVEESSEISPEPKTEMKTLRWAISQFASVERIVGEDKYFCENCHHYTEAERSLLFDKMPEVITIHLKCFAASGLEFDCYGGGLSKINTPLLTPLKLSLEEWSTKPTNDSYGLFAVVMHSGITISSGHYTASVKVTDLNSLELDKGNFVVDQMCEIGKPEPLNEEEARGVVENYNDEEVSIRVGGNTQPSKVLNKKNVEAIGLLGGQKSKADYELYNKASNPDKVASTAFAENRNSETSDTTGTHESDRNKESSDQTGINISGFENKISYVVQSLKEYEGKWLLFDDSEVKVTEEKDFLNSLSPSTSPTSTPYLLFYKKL
Summary of the method: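 In 50mM HEPES pH 7.8 containing 0.5mM EDTA, 1mM TCEP, 0.1 mg/ml BSA and 0.01% Tween-20, 1nM USP1/UAF1 is exposed to compound for 15 min, then Ub-Rho (150nM final) is added and fluorescence is read over time.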

[14] = Primary qHTS for small molecule stabilizers of the endoplasmic reticulum resident proteome: Secreted ER Calcium Modulated Protein (SERCaMP) assay (AID 1508630); conditions: SH-SY5Y GLuc-SERCaMP (Gaussia luciferase released on ER calcium loss) secretion, thapsigargin, luminescence; series mostly up to 38.4 µM; further: on the % scale 0 is the no-effect control and ±100 the full control effect
Summary of the method: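 GLuc-SERCaMP-expressing SH-SY5Y cells, pretreated 16 h with compound, are challenged with thapsigargin to empty ER calcium stores; after 4 h, coelenterazine is added directly to the medium and luminescence is imaged.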

[15] = molecular target: Cytochrome P450 1A2 (Homo sapiens) (UniProt P05177); experiment: p450-cyp1a2 (AID 410; calls by dose curve; further: potency means the concentration at half of the fitted maximal effect); conditions: recombinant CYP1A2, luciferin-ME demethylation, luminescence; series mostly up to 57 µM
Cytochrome P450 1A2 (Homo sapiens), sequence (P05177 whole entry, looked up): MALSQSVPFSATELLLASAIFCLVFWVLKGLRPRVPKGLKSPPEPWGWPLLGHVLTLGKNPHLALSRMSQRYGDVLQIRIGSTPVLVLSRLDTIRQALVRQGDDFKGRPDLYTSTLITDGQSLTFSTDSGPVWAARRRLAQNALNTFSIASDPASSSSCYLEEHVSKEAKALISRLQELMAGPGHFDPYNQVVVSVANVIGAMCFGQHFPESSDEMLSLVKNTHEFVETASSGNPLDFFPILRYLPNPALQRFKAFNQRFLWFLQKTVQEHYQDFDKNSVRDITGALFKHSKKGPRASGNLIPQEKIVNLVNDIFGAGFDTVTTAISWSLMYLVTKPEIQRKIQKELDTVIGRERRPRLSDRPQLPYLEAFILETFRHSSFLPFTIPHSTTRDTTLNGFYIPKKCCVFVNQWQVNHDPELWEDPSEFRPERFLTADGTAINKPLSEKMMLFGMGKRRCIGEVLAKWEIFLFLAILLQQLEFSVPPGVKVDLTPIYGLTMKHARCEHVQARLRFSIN
Summary of the method: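 Inhibition was calculated relative to 57 uM furafylline (full inhibition). The reaction used human CYP1A2 at 20nM with Luciferin-ME at its Km, 100uM, driven by an NADPH-regenerating system for 60 min at room temperature.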

[16] = molecular target: Cytochrome P450 3A4 (Homo sapiens) (UniProt P08684); experiment: qHTS Assay for Inhibitors and Substrates of Cytochrome P450 3A4 (AID 884); conditions: recombinant CYP3A4, Luciferin-PPXE luminescence; series mostly up to 57.1 µM; further: potency means the concentration at half of the fitted maximal effect; nearly all actives have a fitted effect of over 50% in size
Cytochrome P450 3A4 (Homo sapiens), sequence (P08684 whole entry, looked up): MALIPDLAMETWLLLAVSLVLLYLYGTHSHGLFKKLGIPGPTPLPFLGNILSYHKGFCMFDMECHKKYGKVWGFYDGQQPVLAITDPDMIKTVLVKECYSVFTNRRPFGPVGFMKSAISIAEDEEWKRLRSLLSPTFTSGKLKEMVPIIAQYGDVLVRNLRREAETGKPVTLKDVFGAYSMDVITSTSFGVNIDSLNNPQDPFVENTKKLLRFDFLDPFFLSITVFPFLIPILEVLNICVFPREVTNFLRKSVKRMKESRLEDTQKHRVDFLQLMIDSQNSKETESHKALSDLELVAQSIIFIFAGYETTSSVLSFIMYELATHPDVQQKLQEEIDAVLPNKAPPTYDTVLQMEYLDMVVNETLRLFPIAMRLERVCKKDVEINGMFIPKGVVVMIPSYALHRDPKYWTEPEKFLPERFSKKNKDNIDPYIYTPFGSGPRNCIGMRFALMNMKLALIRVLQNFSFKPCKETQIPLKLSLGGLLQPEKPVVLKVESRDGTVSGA
Summary of the method: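 20 nM human CYP3A4 with 25 uM Luciferin-PPXE (at KM) in 200 mM KPO4, preincubated 10 min with compound; NADPH regeneration started a 60 min RT reaction. Luciferin detected by luminescence, normalized to 57 uM ketoconazole as full inhibition.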

[17] = molecular target: Cytochrome P450 3A4 (Homo sapiens) (UniProt P08684); experiment: qHTS Assay for Activators of Cytochrome P450 3A4 (AID 885); conditions: recombinant CYP3A4, Luciferin-PPXE luminescence, 60 min; series mostly up to 57.1 µM; further: nearly all actives have a fitted effect of over 65% in size
Summary of the method: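 Steps: enzyme/substrate mix dispensed; compound added, 10 min RT; NADPH regeneration solution added, 60 min RT; luciferin detection buffer stops reaction; 20 min later luminescence measured.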

[18] = molecular target: Cytochrome P450 2C19 (Homo sapiens) (UniProt P33261); experiment: qHTS Assay for Inhibitors and Substrates of Cytochrome P450 2C19 (AID 899); conditions: recombinant CYP2C19, luciferin-H EGE luminescence; series mostly up to 57.1 µM; further: potency means the concentration at half of the fitted maximal effect; nearly all actives have a fitted effect of over 60% in size
Cytochrome P450 2C19 (Homo sapiens), sequence (P33261 whole entry, looked up): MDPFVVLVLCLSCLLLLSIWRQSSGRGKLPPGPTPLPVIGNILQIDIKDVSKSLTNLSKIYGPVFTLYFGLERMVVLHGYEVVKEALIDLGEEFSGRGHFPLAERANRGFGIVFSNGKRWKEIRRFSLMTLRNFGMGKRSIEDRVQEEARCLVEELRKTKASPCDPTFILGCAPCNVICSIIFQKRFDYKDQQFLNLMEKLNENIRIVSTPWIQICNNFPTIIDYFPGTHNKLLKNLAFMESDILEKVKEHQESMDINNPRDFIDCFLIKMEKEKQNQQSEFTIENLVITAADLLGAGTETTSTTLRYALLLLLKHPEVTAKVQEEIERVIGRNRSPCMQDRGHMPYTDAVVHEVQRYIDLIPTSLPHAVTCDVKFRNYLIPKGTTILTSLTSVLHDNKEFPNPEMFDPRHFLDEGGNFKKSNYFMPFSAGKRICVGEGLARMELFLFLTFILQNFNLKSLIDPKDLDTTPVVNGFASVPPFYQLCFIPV
Summary of the method: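 Human CYP2C19 (5nM) with Luciferin-H EGE at 10uM (its KM) in 50mM KPO4 was preincubated with compound for 10 min at 37C. NADPH regeneration started a 60 min 37C reaction. Luciferin was read by luminescence, normalized to 57uM ketoconazole.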

[19] = measured here: cell count channel max response
[20] = measured here: lipid channel max response

Row | SMILES | Potency [1] | activity change, negative = inhibition [2] | activity change, negative = inhibition [3] | activity, negative = inhibition [4] | Potency [5] | Potency [6] | outcome [7] | Potency [8] | activity change, negative = inhibition [9] | max response [9, 19] [%] | max response [9, 20] [%] | Potency [10] | Potency [11] | Potency [12] | Potency [13] | Potency [14] | Potency [15] | Potency [16] | Potency [17] | Potency [18]
1 | COc1ccc(-c2nc3cnc(N4CCOCC4)nc3n(C)c2=O)cc1 | > 11.4 µM (inactive) | -14.2% (inactive) | -0.157% (inactive) | -2.93% (inactive) | > 9.22 µM (inactive) | > 46 µM (inactive) | inactive | inactive | 1.23% (inactive) | 7.61 | 5.75 | inactive | inactive | inactive | inactive | inactive | – | – | – | –
2 | COc1ncc2nc(-c3ccc(F)cc3)c(=O)n(-c3ccccc3)c2n1 | > 11.4 µM (inactive) | -5.39% (inactive) | -7.66% (inactive) | -2.33% (inactive) | > 9.22 µM (inactive) | > 46 µM (inactive) | inactive | inactive | 2.16% (inactive) | -0.95 | -1.99 | inactive | inactive | inactive | inactive | inactive | – | – | – | –
3 | CN(Cc1ccco1)c1ncncc1-c1ccccc1Cl | > 11.4 µM (inactive) | 23.7% (inactive) | – | 3.72% (inactive) | > 46 µM (inactive) | > 46 µM (inactive) | inactive | inactive | 7.31% (inactive) | 14.4 | 19.6 | inactive | inactive | inactive | inactive | inactive | 25.1 µM (active) | 0.501 µM (active) | inactive | 0.794 µM (active)
4 | CNc1ncncc1-c1c(C)noc1C | > 11.4 µM (inactive) | -14.2% (inactive) | -0.793% (inactive) | 11.7% (inactive) | > 46 µM (inactive) | > 46 µM (inactive) | inactive | inactive | 7.32% (inactive) | 37 | 45.6 | inactive | inactive | inactive | inactive | inactive | – | – | – | –
5 | COc1ccc(-c2nc3cnc(Nc4cccc(OC)c4)nc3n(C3CC3)c2=O)cc1 | > 11.4 µM (inactive) | -4.98% (inactive) | -8.58% (inactive) | 25.2% (inactive) | > 9.22 µM (inactive) | > 46 µM (inactive) | inactive | inactive | 0.287% (inactive) | 17.2 | 15 | inactive | inactive | inactive | inactive | inactive | – | – | – | –
6 | CN1CCN(c2ncc3ncc(=O)n(C[C@H]4CCCO4)c3n2)CC1 | > 11.4 µM (inactive) | -9.63% (inactive) | – | -20.2% (inactive) | – | > 46 µM (inactive) | inactive | inactive | 6.86% (inactive) | 7.9 | 13.9 | inactive | inactive | inactive | inactive | inactive | 10 µM (active) | – | – | –
7 | Cc1ccccc1-c1cncnc1NCc1ccccc1 | > 11.4 µM (inactive) | -6.25% (inactive) | – | – | > 46 µM (inactive) | > 46 µM (inactive) | inactive | – | 5.04% (inactive) | 7.66 | 10.6 | inactive | inactive | inactive | inactive | inactive | 12.6 µM (active) | 0.316 µM (active) | inactive | 2 µM (active)
8 | COCCn1c(=O)cnc2cnc(N3CCN(C)CC3)nc21 | > 11.4 µM (inactive) | -13.3% (inactive) | -29.3% (inactive) | -12.7% (inactive) | > 9.22 µM (inactive) | > 46 µM (inactive) | inactive | inactive | 0.388% (inactive) | 4.53 | 3.72 | inactive | inactive | inactive | inactive | inactive | – | – | – | –
9 | COc1ccc(-n2c(=O)c(-c3cn(C)c4ccccc34)nc3cnc(N4CCOCC4)nc32)cc1 | > 11.4 µM (inactive) | 11.1% (inactive) | – | 3.33% (inactive) | > 9.22 µM (inactive) | > 46 µM (inactive) | inactive | inactive | 7.4% (inactive) | 4.27 | 9.94 | inactive | inactive | inactive | inactive | inactive | 31.6 µM (active) | – | – | –
10 | COc1ccc(-c2nc3cnc(N4CCOCC4)nc3n(-c3ccccc3)c2=O)cc1 | > 11.4 µM (inactive) | 25.7% (inactive) | 23.9% (inactive) | 13.1% (inactive) | > 9.22 µM (inactive) | > 46 µM (inactive) | inactive | inactive | 1.08% (inactive) | 22 | 21.4 | inactive | inactive | inactive | inactive | inactive | – | – | – | –
11 | O=c1c(-c2cc(F)cc(F)c2)nc2cncnc2n1Cc1ccccc1 | > 11.4 µM (inactive) | 16.7% (inactive) | -18% (inactive) | -8.19% (inactive) | > 9.22 µM (inactive) | > 46 µM (inactive) | – | – | 2.57% (inactive) | -10.3 | -10.6 | inactive | inactive | inactive | inactive | inactive | – | – | – | –
